FLuc counter: inhibits or activates purified firefly luciferase, miR-21 counter-screen; P08659; purified FLuc, Km substrates, luminescence inhibition; Potency, µM (series often up to 57.5 µM), without a hit: top-dose activity change, negative = inhibition, hits mostly inhibitors; 6.9% of 360,000 active; AID 588342;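 further: plate controls were vehicle for no effect and reference inhibitor for full effect; nearly all actives have a fitted effect of over 55% in size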
Target sequence (P08659 whole entry, looked up): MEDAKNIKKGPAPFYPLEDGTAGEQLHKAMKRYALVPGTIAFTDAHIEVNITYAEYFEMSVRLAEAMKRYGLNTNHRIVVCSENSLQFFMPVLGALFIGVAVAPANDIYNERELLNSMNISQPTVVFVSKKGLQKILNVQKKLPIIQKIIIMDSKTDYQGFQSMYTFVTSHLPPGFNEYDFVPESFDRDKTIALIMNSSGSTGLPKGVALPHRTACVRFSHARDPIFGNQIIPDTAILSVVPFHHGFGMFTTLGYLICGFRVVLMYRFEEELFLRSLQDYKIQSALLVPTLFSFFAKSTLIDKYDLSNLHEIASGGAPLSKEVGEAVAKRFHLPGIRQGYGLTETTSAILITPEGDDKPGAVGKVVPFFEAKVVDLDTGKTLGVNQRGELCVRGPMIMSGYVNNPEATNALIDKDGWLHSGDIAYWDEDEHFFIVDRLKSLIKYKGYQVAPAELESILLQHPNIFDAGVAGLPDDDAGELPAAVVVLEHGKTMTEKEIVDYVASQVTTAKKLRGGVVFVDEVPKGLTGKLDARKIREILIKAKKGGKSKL
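Biochemical qHTS of compounds, final roughly 60 µM downward over six points, against 10 nM purified firefly luciferase using Km concentrations of substrates (10 uM D-luciferin, 10 uM ATP) in Tris acetate pH 7.5 buffer; luminescence output.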
KinaseGlo FLuc: counter-screen: inhibitors of Kinase-Glo firefly luciferase. Kinase-Glo luciferase, ATP luminescence, 8 min. Q27757. 0.28% of 200,000 active. AID 1379. Potency, µM (titrated, usually from 38.3 µM), inactives show at the highest dose activity change, negative = inhibition, actives largely listed as inhibitors; further: on the % scale 0 is the no-effect control and ±100 the full control effect; nearly all actives have a fitted effect of over 60% in size
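Kinase-Glo luciferase light output from ATP and luciferin was measured with 10 uM ATP, within the enzyme's linear range. Buffer: 50 mM imidazole pH 7.2, 50 mM KCl, 7 mM MgCl2, 0.01% Tween 20, 0.05% BSA; luminescence read after 8 min at ambient temperature.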
SMN2 splice enh: SMN2 splice variant enhancement; Potency, µM (series often up to 46.1 µM), inactives show at the top dose activity change, positive = activation, hits mostly activators; 2.8% of 210,000 active; AID 1458; HEK293 SMN2-luciferase splicing reporter, luminescence, 30-36 h; further: % of control where 0% means no effect; nearly all actives have a fitted effect of over 55% in size
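HEK293 cells carry an SMN2 minigene-luciferase reporter in which exon 7 inclusion puts luciferase in frame. Cells were seeded at 2000 cells/well, attached for 10-12 hours, then exposed to compounds for 30-36 hours at 37C before ONE-Glo luminescence.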
ELG1 genotoxic: inducers of genotoxicity in HEK293T ELG1-luciferase cells | HEK293T ELG1-luciferase reporter, luminescence, 16 h | Potency, µM (doses to about 46 µM), without a hit: at the highest dose activity change, positive = activation, most hits filed as activators | 1.3% of 330,000 active; further: % of control where 0% means no effect; nearly all actives have a fitted effect of over 60% in size
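Cells (2,000/well) expressing the ELG1-luciferase fusion are dosed by pin tool and kept 16 hr at 37 °C, 5% CO2. Signal comes from ONE-Glo luciferase reagent after 30 min at room temperature.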
NPC1 promoter act: activators of NPC1 promoter. 2.4% of 320,000 active. Huh7 NPC1 promoter luciferase reporter, 24 h. AID 485313. Potency, µM (top dose mostly 9.22 µM), for the others: at the highest dose activation, hits mostly activators; further: % of control where 0% means no effect; nearly all actives have a fitted effect of over 60% in size
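Cells: Huh7 expressing luciferase under the NPC1 promoter, 1500/well. Seeded 2 h, compound added, incubated 24 h at 37 °C. Luciferase reagent, 10 min ambient, then luminescence.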
Rab9 prom act: Rab9 promoter activation; Huh7 Rab9 promoter-luciferase reporter, luminescence, 24 h; Potency, µM (highest dose often 9.22 µM), inactives show at the top dose activation, negative = inhibition, hits mostly activators; AID 485297; 2.8% of 320,000 active; further: % of control where 0% means no effect; nearly all actives have a fitted effect of over 60% in size
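Luminescence from Amplite-detected luciferase (10 minutes, ambient) reports Rab9 promoter activation. Before that, stable Rab9-luciferase Huh7 cells (1500/well, reduced-serum OP-MEM I plus 10% FBS) were exposed to compound for 24 hours at 37C.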
The depositor's hits bear a star; u = inconclusive; x = no result given; [ ] = remark or other dose. Most compounds without a hit are left out; they make up all but 7.5% or so of the library. The call rests on the fitted dose curve; in most records, active means well fitted curve in the direction sought with a large enough effect; inconclusive means small, poorly fitted or top-dose-only effect, or another doubt; inactive means no such curve, though single readings can be large; an effect the other way counts as inactive or inconclusive. Potency means the concentration at half of the fitted maximal effect.

SMILES	FLuc counter	KinaseGlo FLuc	SMN2 splice enh	ELG1 genotoxic	NPC1 promoter act	Rab9 prom act
CC(C)(C)c1ccc(OCCN2CCCC2)cc1	3%[2.3 µM]	-1%	14%	-2%	-3%	11%
CC(=O)Nc1ccc(NC(=O)CSc2nnc(NC(=O)c3cccc(F)c3)s2)cc1	0.67µM*	x	x	u	u	3.2µM*
CC(C)c1cc(C(=O)N/N=C/c2ccoc2)cs1	12µM*	x	x	u	u	u
Nc1nc(Nc2ccc(Cl)cc2)nc(NCCO)c1[N+](=O)[O-]	-18%	x	x	10%	u	-2%
O=c1[nH]c(CSc2nc3ccccc3[nH]2)nc2c1cnn2-c1ccccc1	u	1%	-18%[1.84 µM]	0%	-7%	-7%
Cc1nc2ccc(NC(=O)c3ccc([N+](=O)[O-])cc3)cc2s1	-2%	3%	-14%	8%	11%	13%
O=C(O)c1cccc(NC(=O)c2cccc(NC(=O)C3CCCO3)c2)c1 (stereo not drawn)	3µM*	8%	1%	0%	28%	26%
O=C(O)c1ccc2nc(CO)[nH]c2c1	u	-4%	-12%	u	1%	0%
Clc1ccc(-c2cc(CSc3cccc(Cl)c3)on2)cc1	u	-2%	-18%	10%	1%	-3%
Oc1ccc(Br)cc1/C=N/Nc1ncc(-c2ccccc2)cn1	-4%	5%	-85%	1%	-16%	-1%
Cc1ccc(NC(=O)CN2C(=O)S/C(=C\c3ccc(-c4cccc(C(=O)O)c4C)o3)C2=O)cc1	u	16%	13%	2%	0%	4%
CN(C)c1ccc(CNC(=O)c2ccc(Cn3c(=O)c4cccn4c4cccnc43)cc2)cc1	0%	x	x	x	x	x
O=Cc1cn(-c2ccccc2)nc1-c1ccccc1	12µM*	x	x	0%	4%	-1%
O=C(/C=C/c1cccs1)NC(=S)NNC(=O)c1ccccc1O	u	2%	-70%	-8%	-36%	-41%
COc1cc(OC)cc(C(=O)N2CCN(C(=O)COc3ccc(C)cc3)CC2)c1	24µM*	x	-1%	x	x	x
COc1cc(/C=N/NC(=O)c2nonc2C)ccc1O	u	-14%	7%	3%	-1%	-1%
CCCOc1ccc(/C=N/Nc2ccccc2[N+](=O)[O-])c(O)c1	0.11µM*	8.9µM*	-95%	u	u	u
COc1ccc2c(=O)c3c(=O)n(Cc4ccco4)c(-c4ccco4)nc3oc2c1	u	-10%	-9%	5%	2%	-3%
CCOCCc1nn2c(=O)cc(COC(=O)c3ccco3)nc2s1	-4%	x	x	x	x	x
O=C(NCCc1ccccc1)C(=O)NCC(c1cccnc1)N1CCN(c2ccccc2F)CC1 (stereo not drawn)	-6%	x	x	x	x	x
c1csc(-c2nnc(N3CCCCCC3)c3ccccc23)c1	3µM*	x	x	1%	4%	10%
N#Cc1nc(-c2ccc(F)cc2)oc1NCCCn1ccnc1	-17%	-1%	27%	7%	13%	26%
O=C(NCc1ccccc1F)c1ccc2c(c1)OCO2	u	-10%	-9%	u	1%	12%
O=C(NC(=S)Nc1ccc(O)cc1)c1ccccc1Cl	u	-2%	u	u	u	4µM*
O=C1c2cccc3c(N4CCCCC4)ccc(c23)C(=O)N1CCO	15µM*	2%	10%	u	u	u
SMILES	FLuc counter	KinaseGlo FLuc	SMN2 splice enh	ELG1 genotoxic	NPC1 promoter act	Rab9 prom act
O=[N+]([O-])c1ccc(Oc2ccc(OCc3ccccc3)cc2)nc1	-5%	x	x	-2%	-6%	-3%
O=[N+]([O-])c1ccc2nc(-c3ccccc3)n(OCc3ccc(Cl)cc3)c2c1	u	0%	-22%	0%	2%	5%
CC1(C)Oc2ccc(NC(=O)C3COc4ccccc4O3)cc2O1 (stereo not drawn)	1.9µM*	-22%	-23%	u	1.6µM*	0.5µM*
O=C1/C(=C/c2cccc([N+](=O)[O-])c2)CCc2ccccc21	9.5µM*	-3%	-14%	-14%	0%	-4%
O=C(O)/C=C/C(=O)Nc1ccc(-c2ccccc2)cc1	6.7µM*	1%	21%	14%	16%	28%
Cc1nc2ccc(NC(=O)NCCCO)cc2s1	2%[2.3 µM]	4%	13µM*	14%	u	u
Cc1ccsc1C(=O)NNC(=S)NCC(C)C	-2%	17%	25%	0%	-3%	-5%
CCC(=O)Nc1cccc(C(=O)c2ccccc2)c1	-8%	2%	3%	10%	0%	2%
O=C(c1cc(-c2ccc3c(c2)OCO3)on1)N1CCOCC1	1.5µM*	-25%	0.5µM*	0.58µM*	0.4µM*	0.63µM*
CCOC(=O)c1ccc(N2C=C(C(=O)OC)C(c3ccc(OC)c(O)c3)C(C(=O)OC)=C2)cc1	17µM*	x	x	5%	1%	1%
Cc1cccc(NC(=O)C(=O)NCC(c2ccc3c(c2)OCO3)N2CCOCC2)c1C (stereo not drawn)	-5%	x	x	x	x	x
Cc1[nH]c2ccc(C(=O)O)cc2c1C	-4%	4%	4%	7%	7%	0%
O=C(Nc1cccc(-c2nc3ccccc3[nH]2)c1)c1ccccc1F	11µM*	x	-18%	x	x	x
N#Cc1cc([N+](=O)[O-])c2sc(C(N)=O)[n+]([O-])c2c1	x	x	x	x	-14%[46.1 µM]	-2%[46.1 µM]
O=C1Nc2ccccc2S/C1=C\C(=O)N1CCCC1	12µM*	u	13µM*	-19%	19%	3.5µM*
NC(=O)NCC(N)C(=O)O (stereo not drawn)	x	0%	1%	x	x	x
CCOc1ccc(-c2nn(CC(=O)NC3CCCCC3)c3c2cnc2ccc(C)cc23)cc1	-1%	x	x	x	x	x
COc1cccc2sc(N3CCN(C(=O)CCS(=O)(=O)c4ccc(F)cc4)CC3)nc12	-8%	x	x	x	x	x
CCOc1ccccc1NC(=O)c1nc2nc(C)cc(C(F)F)n2n1	-1%	x	x	x	x	x
COc1ccc2cc(C(=O)NCc3ccc4c(c3)CCN4C(=O)c3ccccc3)[nH]c2c1	-1%	x	x	x	x	x
NC(=O)C1(N2CCCCC2)CCN(C(=O)Nc2ccc(F)cc2)CC1	-1%	x	-3%	x	x	x
CC(=O)Nc1ccc(-c2csc(Nc3ncccn3)n2)cc1	u	-1%	5µM*	9.2µM*	0.56µM*	0.56µM*
CC(C)C(=O)Nc1ccc(NC(=O)c2ccccn2)cn1	6.7µM*	x	x	u	0.71µM*	0.56µM*

Source: PubChem
